L3MBTL1 block – inhibitors of human L3MBTL1; 0.66% of 230,000 active; Potency, µM (top dose mostly 57.1 µM), for the others: top-dose activity, negative = inhibition, actives largely listed as inhibitors; Q9Y468; AlphaScreen L3MBTL1–H3K9me1 peptide binding; note: % is set by controls: 0 for no effect and ±100 for the full control effect; nearly all actives have a fitted effect of over 60% in size
Target sequence (Q9Y468 whole entry, looked up): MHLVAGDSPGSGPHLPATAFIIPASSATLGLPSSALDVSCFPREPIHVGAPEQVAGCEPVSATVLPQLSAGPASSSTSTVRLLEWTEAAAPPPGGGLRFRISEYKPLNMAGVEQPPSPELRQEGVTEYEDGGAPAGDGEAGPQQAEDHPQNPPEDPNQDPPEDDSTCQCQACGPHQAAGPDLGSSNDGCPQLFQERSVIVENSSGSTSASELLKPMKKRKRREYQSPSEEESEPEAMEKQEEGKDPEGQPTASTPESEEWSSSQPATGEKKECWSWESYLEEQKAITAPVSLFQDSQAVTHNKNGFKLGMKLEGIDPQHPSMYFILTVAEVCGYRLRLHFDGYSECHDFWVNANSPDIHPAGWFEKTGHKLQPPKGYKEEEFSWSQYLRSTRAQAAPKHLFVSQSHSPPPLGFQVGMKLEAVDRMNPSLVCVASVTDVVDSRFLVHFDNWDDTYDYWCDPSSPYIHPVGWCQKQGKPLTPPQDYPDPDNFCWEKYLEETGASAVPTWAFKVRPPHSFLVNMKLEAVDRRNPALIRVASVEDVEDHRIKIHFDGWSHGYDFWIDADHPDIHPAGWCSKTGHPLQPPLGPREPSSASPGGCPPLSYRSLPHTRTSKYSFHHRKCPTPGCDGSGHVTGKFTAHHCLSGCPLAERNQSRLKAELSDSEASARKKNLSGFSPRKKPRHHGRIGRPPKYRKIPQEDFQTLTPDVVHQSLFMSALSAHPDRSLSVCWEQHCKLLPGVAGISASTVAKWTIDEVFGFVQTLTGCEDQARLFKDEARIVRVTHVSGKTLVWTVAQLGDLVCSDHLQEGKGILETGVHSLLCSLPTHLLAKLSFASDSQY
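First, the protein-peptide complex forms for 30 min at room temperature (L3MBTL1 50 nM, biotinylated H3K9me1 peptide 75 nM). Next, compounds are pin-transferred and incubated 30 min. Finally, AlphaScreen beads are added and read after 30 min.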
BAZ2B inh – blocks human BAZ2B; Potency, µM (titrated, usually from 114 µM), for the others: top-dose activity change, negative = inhibition, most hits filed as inhibitors; 4.4% of 360,000 active; AlphaScreen BAZ2B-H3K14Ac peptide displacement; note: % is set by controls: 0 for no effect and ±100 for the full control effect; nearly all actives have a fitted effect of over 60% in size
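AlphaScreen displacement: compounds (up to 110uM) incubated 30 min at room temperature with a preformed 50 nM BAZ2B/50 nM biotinylated H3K14Ac peptide complex in PBS pH 7.4 with Tween-20. Donor and acceptor beads at 10 ug/mL final added, 20 min light-protected before reading.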
HP1b chromo inh – HP1-beta chromodomain-methylated histone interaction inhibition | AlphaScreen HP1-beta / biotin-H3K9me3 peptide binding | AID 540317 | Potency, µM (highest dose often 114 µM), for inactives: at the top dose activity change, negative = inhibition, hits mostly inhibitors | 0.56% of 390,000 active; note: nearly all actives have a fitted effect of over 70% in size
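HP1-beta protein (50 nM final) preincubated 30 min at room temperature with biotinylated H3(1-18)K9me3 peptide (50 nM) in PBS pH 7.4, 0.01% Tween-20, then compound added for 30 min. AlphaScreen streptavidin donor/nickel chelate acceptor beads (10 ug/mL final), 30 min dark, luminescence read.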
G9a block – G9a (human) methyltransferase inhibition. AID 504332. Potency, µM (top dose mostly 102 µM), without a hit: top-dose activity, negative = inhibition, usual class: inhibitors. 8.8% of 350,000 active. G9a H3K9 monomethylation, AlphaScreen, 2 h; note: % is set by controls: 0 for no effect and ±100 for the full control effect; nearly all actives have a fitted effect of over 75% in size
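Readings reflect AlphaScreen signal from monomethyl-H3K9 antibody detection. HMT at 20 nM; substrate b-H3K9 500 nM; cofactor SAM 20 uM; 2 h RT reaction; compounds tested as titrations in qHTS with 15 min preincubation.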
JMJD2A Tudor inh – JMJD2A Tudor domain (human) inhibition | AlphaScreen JMJD2A-Tudor / H3K4me3 peptide binding | Potency, µM (top dose mostly 114 µM), inactives show top-dose activity change, negative = inhibition, actives largely listed as inhibitors | 4.4% of 390,000 active; note: % is set by controls: 0 for no effect and ±100 for the full control effect; nearly all actives have a fitted effect of over 50% in size
* hit, by the source's call; ? = inconclusive; . = no result shown; ! = not active in a repeat; [ ] = dose if it differs, or a comment. Compounds with a hit are over-represented: about 11% of the library has one in this group of screens. Calls come from the whole dose curve; as a rule, active = well fitted inhibition curve with a large enough effect; inconclusive = small, poorly fitted or top-dose-only effect; inactive = no such curve, though single readings can be large or run the other way. Potency is the fitted concentration of half-maximal effect.

SMILES	L3MBTL1 block	BAZ2B inh	HP1b chromo inh	G9a block	JMJD2A Tudor inh
COc1ccc(C)cc1NC(=O)c1ccc2c(c1)N(Cc1cccc(Cl)c1)C(=O)c1ccccc1S2=O (stereo unspecified)	.	-10%	5%	-37%[59 µM]	?
COc1ccc(S(=O)(=O)NCCSCc2ccco2)cc1OC	.	56µM*	8%	12%[12.7 µM]	-34%
Cc1cc(/C=C2/NC(=O)NC2=O)c(C)n1C	.	-17%	-6%	?	-22%
Cc1cccc(CC2SC(N)=NC2=O)c1 (stereo unspecified)	.	1%	-8%	50µM*	-9%
CCCCn1c(N)c(N(CCC(C)C)C(=O)c2ccc(N3CCCC3=O)cc2)c(=O)[nH]c1=O	1%	7%	26%	35µM*	3%
Cc1cccc(Cc2c(C)nc3nc(SCc4ccccc4C)nn3c2C)c1	.	10%	8%	25%[59 µM]	-13%
O=[N+]([O-])c1c(NCCCO)cc(Sc2nc3ccccc3s2)c2nonc12	23%	0%	5%	?	56µM*
Oc1ccc(Nc2nc(NCC3CCCO3)c3ccccc3n2)cc1 (stereo unspecified)	-11%	?	-21%	50µM*	?
CCOc1ccccc1NC(=O)CN1C(=O)COc2ccc(S(=O)(=O)N3CCOCC3)cc21	.	-8%	9%	2%[59 µM]	16µM*!
Cc1cccc(NC(=O)C2CCN(S(=O)(=O)c3ccc(F)cc3)CC2)c1C	.	-1%	0%	-32%[59 µM]	-7%
CN(C)CCCN(C(=O)c1cc(-c2cccs2)nc2ccccc12)c1nc2ccc(F)cc2s1	.	?	43%	?	?
Cc1cccc(C(=O)Nc2ccc(N3CC=C(c4ccccc4C)CC3)c(C(=O)O)c2)c1	.	45µM*	-7%	?	?
Cc1ccc(-c2nc(C#N)c(N3CCCCC3)o2)cc1	-25%	?	-13%	20µM*	-21%
c1ccc(-c2nc3nonc3nc2-c2ccccc2)cc1	?	28µM*	?	14µM*	40µM*
Cc1ccc(OCC(O)CN2CCN(c3ccc(C)cc3)CC2)cc1 (stereo unspecified)	-5%	-31%	17%	-17%	-24%
COc1ccc(C(=O)C2CCCN(C(=O)c3noc4c3CCCC4)C2)cc1F (stereo unspecified)	-4%	-2%	55%	-25%	-3%
CCc1cc2ccccc2nc1SCC(=O)N1CCN(C(=O)c2ccco2)CC1	2%	?	30%	50µM*	-14%
Cc1ccc(N2CC(NC(=O)c3ccco3)CC2=O)cc1 (stereo unspecified)	.	3%	20%	-2%[59 µM]	?
COc1cc(/C=C2\C(=O)NN(c3ccccc3)C2=O)ccc1OCC(N)=O	5%	4%	.	50µM*	.
COc1ccc(S(=O)(=O)N2CCN(S(=O)(=O)c3c(F)cccc3F)CC2)cc1	-13%	-12%	.	5%[12.7 µM]	-18%
Cc1ccc2c(c1)cc1c(=O)n(CC(=O)NCc3ccco3)nc(C)n12	.	2%	3%	10%[59 µM]	-16%
CCN(C(=O)C1CCCN(S(=O)(=O)c2c(C)noc2/C=C/N(C)C)C1)c1cccc(C)c1 (stereo unspecified)	.	-34%	10%	-27%[59 µM]	?
COc1cc(Sc2ccc(C)cc2)c(OC)cc1N	?	14µM*	28µM*	3.5µM*	22µM*
c1csc(CNc2ccc3c(c2)OCCO3)c1	-3%	50µM*	3%	3.5µM*	?
Cc1cccc(NC(c2ccccc2F)c2ccc3ccc(C)nc3c2O)n1 (stereo unspecified)	.	-9%	19%	-7%[59 µM]	?
SMILES	L3MBTL1 block	BAZ2B inh	HP1b chromo inh	G9a block	JMJD2A Tudor inh
Cn1c(SCc2c(F)cccc2Cl)nc2c(c1=O)SCC2	?	28µM*	-27%	-26%[59 µM]	?
Oc1ccccc1C(=S)N1CCCCCC1	.	-8%	34%	?	-14%
CCOc1ccc2[nH]c(=O)c(CN(CCN3CCCC3)C(=S)Nc3ccccc3OCC)cc2c1	-20%	-26%	44%	-25%	-22%
NC(=O)c1ccc(-c2ncc(-c3ccccc3)o2)cc1	-1%	3%	20%	8%[12.7 µM]	-15%
CCOc1ccc(NC(=O)CN2CCN(Cc3ccccc3)S2(=O)=O)cc1	.	-10%	14%	?	-13%
COc1ccc(C2CC(=O)c3cc(-c4nc(-c5cccc(Cl)c5)cs4)c(=O)[nH]c3C2)cc1OC (stereo unspecified)	.	-1%	55%	24%[59 µM]	-13%
CC(NC(=O)CNC(=O)c1ccccc1F)c1ccc(-n2ccnc2)cc1 (stereo unspecified)	5%	5%	30%	-6%[12.7 µM]	-12%
Cc1cccc(N2C(=O)CSC23C(=O)N(Cc2cccc(C(F)(F)F)c2)c2ccccc23)c1 (stereo unspecified)	.	0%[57.1 µM]	18%	-14%[59 µM]	-16%
O=C(N/C=C/c1ccco1)Nc1cccc(Cl)c1	-15%	?	6%	50µM*	?
O=C(NCc1nnc(SCC(=O)N2CCC(Cc3ccccc3)CC2)o1)c1ccccc1F	8%	-5%	12%	45µM*	-24%
COCCCNC(=S)NNC(=S)NCCCOC	9%	-17%	-25%	8.9µM*	13µM*
O=C(CNS(=O)(=O)c1ccc(Br)s1)NCCc1ccc(Cl)cc1	.	23%	25%	33%	-7%
Cc1cc(OCCCCNC(C)C)cc(C(C)C)c1	12%	?	?	28µM*	18µM*
O=C(c1ccc(-c2ccc([N+](=O)[O-])cc2)o1)N1CCCCCCC1	-20%	40µM*	?	-4%[12.7 µM]	56µM*
CCCCCNc1nc(N2CCCC2)c2c(c1C#N)CCN(C)C2	-2%	?	-39%	50µM*	56µM*
O=C1CCC(=O)N1CCC(c1ccc(F)cc1)c1ccco1 (stereo unspecified)	-11%	-8%	19%	5%[12.7 µM]	-17%
COc1ccc(CN2C(=O)c3ccccc3NC2c2ccc(OC)c(COc3ccc(NC(C)=O)cc3)c2)cc1 (stereo unspecified)	.	.	.	.	-24%
O=C(Cc1ccccc1F)Nc1ccccc1N1CCCC1	.	-13%	10%	68%	?
Cc1c(Br)c(-c2n[nH]c(=S)n2Cc2ccco2)nn1C	0%	-27%	20%	10µM*	?
Cc1ccc(-n2cnc3c(sc4nc(N5CCOCC5)c5c(c43)CCCC5)c2=O)cc1	4%	-12%	51%	50µM*	-14%
COc1ccc(S(=O)(=O)N2CCOCC2)cc1NC(=O)CSc1n[nH]c(C(C)C)n1	40%	-7%	11%	28µM*	-8%
CCc1ccc(NC(=O)c2cccc(C(=O)Nc3ccc(CC)cc3)n2)cc1	.	4%	30%	.	-7%
CN1CCN(c2oc(-c3ccc(OCc4ccc(Cl)cc4)cc3)nc2C#N)CC1	.	.	20%	.	-18%
CCOC(=O)CNC(=O)C12CC3CC(CC(C3)C1)C2	0%	-19%	17%	34%[12.7 µM]	-8%
COc1ccccc1-n1c(CNC(=O)COc2ccccc2)n[nH]c1=S	.	-1%	22%	?	7.1µM*
CN(C)c1ccc(N=Cc2nc(-c3ccccc3)oc2O)cc1	-9%	-10%	4%	-11%[0.0925 µM]	-28%

Assay outcomes: PubChem BioAssay, National Center for Advancing Translational Sciences (NCATS)
